In assay [1] the target is rat Serotonin, 5-Hydroxytryptamine Receptor 1 (5HT1), Non-Selective Binding, Htr1a (gene 24473) (UniProt P19327). Briefly: NVS_GPCR_r5HT1_NonSelective: NovaScreen (NVS) G Protein-Coupled Receptor Assay for rat Serotonin, 5-Hydroxytryptamine Receptor 1 (5HT1), Non-Selective Binding (AID 2283286). The gist of the method:
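Rat cortical membranes, radioligand displacement, 1 h incubation, read by filter scintillation. Primary screen in duplicate at 25 uM. Hits (e.g. ≥30% inhibition) went to concentration-response up to 50 uM, fitted as loss of binding versus DMSO.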

Assay [2] has as its system 5-hydroxytryptamine receptor 2C (pig). The assay can be described thus: NVS_GPCR_p5HT2C: NovaScreen (NVS) G Protein-Coupled Receptor Assay for pig Serotonin, 5-Hydroxytryptamine Receptor 2C (5HT2C) (AID 2283288). A digest of the protocol:
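Pig choroid plexus membranes; radioligand competitive binding, filter-based scintillation counting, read 1 h after dosing. Primary screen in duplicate at 25 uM; actives then run as concentration series; loss of signal versus DMSO baseline.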

The target in assay [3] is guinea pig Serotonin, 5-Hydroxytryptamine Receptor 4 (5HT4), HTR4 (gene 100135548) (UniProt O70528). Briefly: NVS_GPCR_g5HT4: NovaScreen (NVS) G Protein-Coupled Receptor Assay for guinea pig Serotonin, 5-Hydroxytryptamine Receptor 4 (5HT4) (AID 2283294). The gist of the method: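 Guinea pig striatal membranes; radioligand competitive displacement, filtration and scintillation counting after 1 h. Primary screen in duplicate at 25 uM; actives then tested in concentration series; loss of binding signal fitted relative to DMSO.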
Sequence of guinea pig Serotonin, 5-Hydroxytryptamine Receptor 4 (5HT4), HTR4 (gene 100135548) (O70528 whole entry, looked up): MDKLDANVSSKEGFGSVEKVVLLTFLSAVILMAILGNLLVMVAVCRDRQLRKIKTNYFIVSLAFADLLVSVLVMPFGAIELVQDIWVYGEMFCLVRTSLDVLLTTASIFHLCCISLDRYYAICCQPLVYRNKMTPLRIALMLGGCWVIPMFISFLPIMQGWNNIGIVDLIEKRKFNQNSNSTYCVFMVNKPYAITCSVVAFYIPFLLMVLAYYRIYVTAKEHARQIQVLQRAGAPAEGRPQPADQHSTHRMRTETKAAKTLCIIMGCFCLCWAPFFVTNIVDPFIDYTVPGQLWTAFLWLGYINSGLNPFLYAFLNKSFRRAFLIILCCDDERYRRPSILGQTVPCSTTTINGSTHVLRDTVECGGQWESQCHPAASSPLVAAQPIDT

In assay [4] the target is rat Serotonin, 5-Hydroxytryptamine Receptor (5HT), Non-Selective Binding, Htr1a (gene 24473) (UniProt P19327). The assay can be described thus: NVS_GPCR_r5HT_NonSelective: NovaScreen (NVS) G Protein-Coupled Receptor Assay for rat Serotonin, 5-Hydroxytryptamine Receptor (5HT), Non-Selective Binding (AID 2283295). A digest of the protocol: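 Radioligand displacement on rat cortical membranes, 1 h incubation, filter-based scintillation counting. Primary duplicates at 25 uM, actives retested in concentration series; loss of signal fitted against DMSO as baseline.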
Sequence of rat Serotonin, 5-Hydroxytryptamine Receptor (5HT), Non-Selective Binding, Htr1a (gene 24473) (P19327 whole entry, looked up): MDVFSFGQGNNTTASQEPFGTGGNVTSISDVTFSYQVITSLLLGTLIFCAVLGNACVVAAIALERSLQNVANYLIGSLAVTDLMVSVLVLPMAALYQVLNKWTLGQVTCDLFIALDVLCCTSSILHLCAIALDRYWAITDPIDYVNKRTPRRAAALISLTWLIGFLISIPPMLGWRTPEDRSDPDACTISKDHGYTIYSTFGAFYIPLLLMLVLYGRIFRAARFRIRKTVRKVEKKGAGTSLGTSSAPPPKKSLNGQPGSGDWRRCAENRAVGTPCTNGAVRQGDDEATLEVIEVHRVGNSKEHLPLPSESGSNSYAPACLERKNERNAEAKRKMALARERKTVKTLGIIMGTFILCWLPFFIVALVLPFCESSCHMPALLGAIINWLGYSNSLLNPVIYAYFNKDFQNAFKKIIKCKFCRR

For assay [5], the target named is Neuropeptide Y receptor type 2 (Homo sapiens) (UniProt P49146). The assay can be described thus: NVS_GPCR_hNPY2: NovaScreen (NVS) G Protein-Coupled Receptor Assay for human Neuropeptide Receptor Y2 (NPY2) (AID 2283277). The gist of the method: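 Radioligand binding on membranes extracted from SK-N-MC cells, cell-free, read 1 h after dosing by filter-based scintillation counting. Loss of signal vs DMSO. Primary screen in duplicate at 25 uM; actives followed up in concentration-response up to 50 uM.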

Assay [6] deals with human Thromboxane A2 Receptor (TXA2), TBXA2R (gene 6915) (UniProt P21731). The assay can be described thus: NVS_GPCR_hTXA2: NovaScreen (NVS) G Protein-Coupled Receptor Assay for human Thromboxane A2 Receptor (TXA2) (AID 2283282).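 Note: actives reduce bound radioligand signal relative to DMSO baseline.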 A digest of the protocol:
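Filter scintillation counting of bound radioligand, human platelet protein, 1 h exposure. Single-concentration duplicates (25 uM) first, concentration-response follow-up for actives. Binding loss scored against DMSO baseline.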

For assay [7], the target named is human Opioid Receptor Delta 1 (Opiate D1), OPRD1 (gene 4985) (UniProt P41143). Briefly: NVS_GPCR_hOpiate_D1: NovaScreen (NVS) G Protein-Coupled Receptor Assay for human Opioid Receptor Delta 1 (Opiate D1) (AID 2283280). A digest of the protocol: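 Radioligand displacement on membranes from CHO cells expressing the receptor, read by filter scintillation counting 1 h after dosing. Duplicate single-point screen at 25 uM, then concentration series for actives; loss of signal versus DMSO.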
Sequence of human Opioid Receptor Delta 1 (Opiate D1), OPRD1 (gene 4985) (P41143 whole entry, looked up): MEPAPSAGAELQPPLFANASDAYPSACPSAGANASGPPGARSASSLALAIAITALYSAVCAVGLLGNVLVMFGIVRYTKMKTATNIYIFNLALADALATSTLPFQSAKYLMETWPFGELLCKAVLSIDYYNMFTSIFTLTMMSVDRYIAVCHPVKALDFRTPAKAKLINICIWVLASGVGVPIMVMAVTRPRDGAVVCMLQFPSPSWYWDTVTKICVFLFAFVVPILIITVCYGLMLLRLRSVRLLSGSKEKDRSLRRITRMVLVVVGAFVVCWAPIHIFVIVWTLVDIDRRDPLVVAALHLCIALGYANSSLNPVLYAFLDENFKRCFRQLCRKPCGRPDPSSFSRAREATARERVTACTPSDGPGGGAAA

For assay [8], the target named is human Purinergic Receptor P2Y, P2RY1 (gene 5028) (UniProt P47900). The assay can be described thus: NVS_GPCR_hPY2: NovaScreen (NVS) G Protein-Coupled Receptor Assay for human Purinergic Receptor P2Y (AID 2283281). The gist of the method:
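Cell-free radioligand binding using U937-derived protein, 1 h after dosing, filter-based scintillation counting. Screened in duplicate at 25 uM; actives rerun as concentration-response up to 50 uM; loss of signal versus DMSO.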

Assay [9] deals with mouse Cholecystokinin, CCK1 Receptor (CCKA), Cckar (gene 12425) (UniProt O08786). Briefly: NVS_GPCR_mCCKAPeripheral: NovaScreen (NVS) G Protein-Coupled Receptor Assay for mouse Cholecystokinin, CCK1 Receptor (CCKA) (AID 2283285). A digest of the protocol:
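Radioligand competitive displacement on mouse pancreatic membranes, 2 h incubation; filter-based scintillation counting, loss of signal versus DMSO. Single-concentration screen at 25 uM in duplicate, actives retested in concentration-response up to 50 uM.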

The target of assay [10] is Muscarinic acetylcholine receptor M2 (Homo sapiens) (UniProt P08172). The assay can be described thus: NVS_GPCR_hM2: NovaScreen (NVS) G Protein-Coupled Receptor Assay for human Muscarinic, M2 Receptor (AID 2283273). A digest of the protocol:
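CHO membrane prep, radioligand + test compound, 1 h; filtration, scintillation count. Screen 25 uM duplicate → conc. series for actives. Readout: decrease in binding vs DMSO control.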

Assay [11] deals with human Vasopressin 1A Receptor (V1A), AVPR1A (gene 552) (UniProt P37288). Briefly: NVS_GPCR_hV1A: NovaScreen (NVS) G Protein-Coupled Receptor Assay for human Vasopressin 1A Receptor (V1A) (AID 2283284). A digest of the protocol:
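Cell-free radioligand displacement on human platelet preparations, 1.5 h incubation, filter-based scintillation counting. Chemicals first tested in duplicate at 25 uM; actives then run in concentration-response up to 50 uM, loss of signal fitted against DMSO.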

The target of assay [12] is human Neurotensin Receptor (NTS), NTSR1 (gene 4923) (UniProt P30989). Briefly: NVS_GPCR_hNTS: NovaScreen (NVS) G Protein-Coupled Receptor Assay for human Neurotensin Receptor (NTS) (AID 2283279). The gist of the method:
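Radioligand displacement on human NTSR1 protein from CHO cells, cell-free, 1 h, filter-based scintillation counting. Primary screen at 25 uM in duplicate; hits rerun in concentration-response up to 50 uM.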

In assay [13] the target is human Muscarinic, M4 Receptor, CHRM4 (gene 1132) (UniProt P08173). The assay can be described thus: NVS_GPCR_hM4: NovaScreen (NVS) G Protein-Coupled Receptor Assay for human Muscarinic, M4 Receptor (AID 2283274). The gist of the method:
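Cell-free radioligand displacement using CHO-derived human M4 receptor protein, 1 h after dosing; bound radioactivity by filtration and scintillation counting. Primary screen single 25 uM duplicate, actives followed in concentration series.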

For assay [14], the target named is Muscarinic acetylcholine receptor M5 (Homo sapiens) (UniProt P08912). The assay can be described thus: NVS_GPCR_hM5: NovaScreen (NVS) G Protein-Coupled Receptor Assay for human Muscarinic, M5 Receptor (AID 2283275). A digest of the protocol: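 Radioligand displacement on CHO-derived membrane preparations, 1 h, filter-based scintillation counting. Single-concentration duplicate screen at 25 uM; hits (e.g. 30% inhibition) retested in singleton concentration-response up to 50 uM. Loss of binding fitted versus DMSO.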
Sequence of Muscarinic acetylcholine receptor M5 (Homo sapiens) (P08912 whole entry, looked up): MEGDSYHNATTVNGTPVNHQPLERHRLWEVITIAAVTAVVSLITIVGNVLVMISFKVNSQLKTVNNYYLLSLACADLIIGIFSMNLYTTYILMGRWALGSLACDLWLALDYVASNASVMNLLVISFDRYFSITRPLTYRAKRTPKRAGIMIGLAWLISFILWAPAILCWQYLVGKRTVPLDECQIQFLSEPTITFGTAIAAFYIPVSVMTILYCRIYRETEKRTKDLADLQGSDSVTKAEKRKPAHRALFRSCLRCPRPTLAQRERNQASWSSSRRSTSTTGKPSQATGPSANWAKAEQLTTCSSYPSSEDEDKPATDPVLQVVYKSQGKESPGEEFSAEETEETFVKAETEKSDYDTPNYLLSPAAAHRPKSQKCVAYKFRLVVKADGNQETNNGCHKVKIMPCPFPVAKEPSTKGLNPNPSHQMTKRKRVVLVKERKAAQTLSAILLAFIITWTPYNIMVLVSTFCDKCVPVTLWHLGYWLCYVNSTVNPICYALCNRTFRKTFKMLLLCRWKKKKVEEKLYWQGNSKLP

Assay [15] has as its target rat Adrenergic, Alpha 1, Non-selective Receptor (Adra1), Adra1a (gene 29412) (UniProt P43140). Briefly: NVS_GPCR_rAdra1_NonSelective: NovaScreen (NVS) G Protein-Coupled Receptor Assay for rat Adrenergic, Alpha 1, Non-selective Receptor (Adra1) (AID 2283289). A digest of the protocol:
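Rat forebrain membranes; radioligand displacement read by filter-based scintillation counting 1 h after dosing. Primary screen in duplicate at 25 uM; hits (e.g. ≥30% inhibition) rerun as concentration–response to 50 uM max. Fitted versus DMSO.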

Assay [16] addresses human Neuropeptide Receptor Y1 (NPY1), NPY1R (gene 4886) (UniProt P25929). The assay can be described thus: NVS_GPCR_hNPY1: NovaScreen (NVS) G Protein-Coupled Receptor Assay for human Neuropeptide Receptor Y1 (NPY1) (AID 2283276). A digest of the protocol: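 Cell-free radioligand binding using receptor extracted from SK-N-MC cells, 1 h incubation, filter-based scintillation counting. Primary screen single concentration 25 uM in duplicate; actives followed in concentration series. Loss of bound signal scored versus DMSO.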

In assay [17] the target is human Orphanin, Opioid Related Nociceptin Receptor 1 (ORL1), OPRL1 (gene 4987) (UniProt P41146). Briefly: NVS_GPCR_hORL1: NovaScreen (NVS) G Protein-Coupled Receptor Assay for human Orphanin, Opioid Related Nociceptin Receptor 1 (ORL1) (AID 2283283). The gist of the method: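 Filter-based radioligand displacement with receptor extracted from HEK293 cells, read 1 hour after dosing by scintillation counting. Duplicate single-point screen at 25 uM; qualifying chemicals then run in concentration-response to 50 uM, analysed relative to DMSO.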

Assay [18] has as its system rabbit Platelet Activating Factor Receptor (PAF), gene 100354046. Briefly: NVS_GPCR_rabPAF: NovaScreen (NVS) G Protein-Coupled Receptor Assay for rabbit Platelet Activating Factor Receptor (PAF) (AID 2283287). The gist of the method: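 Rabbit platelet membrane preparation; radioligand displacement read by filter-based scintillation counting 1 h after dosing, loss of signal versus DMSO. Primary screen in duplicate at 25 uM, actives followed up in concentration series.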

These results are taken from PubChem BioAssay (EPA / NIEHS).

Records with an inconclusive call do not appear. The source made the active and inactive calls. Rule for the calls: active = hit-call score of the fitted dose curve at least 0.9, where 1 is the maximum; inconclusive = response in the unintended direction; inactive = score below 0.9.

Sequence of rat Serotonin, 5-Hydroxytryptamine Receptor 1 (5HT1), Non-Selective Binding, Htr1a (gene 24473) (P19327 whole entry, looked up): as the sequence (P19327 whole entry, looked up) above
Sequence of human Thromboxane A2 Receptor (TXA2), TBXA2R (gene 6915) (P21731 whole entry, looked up): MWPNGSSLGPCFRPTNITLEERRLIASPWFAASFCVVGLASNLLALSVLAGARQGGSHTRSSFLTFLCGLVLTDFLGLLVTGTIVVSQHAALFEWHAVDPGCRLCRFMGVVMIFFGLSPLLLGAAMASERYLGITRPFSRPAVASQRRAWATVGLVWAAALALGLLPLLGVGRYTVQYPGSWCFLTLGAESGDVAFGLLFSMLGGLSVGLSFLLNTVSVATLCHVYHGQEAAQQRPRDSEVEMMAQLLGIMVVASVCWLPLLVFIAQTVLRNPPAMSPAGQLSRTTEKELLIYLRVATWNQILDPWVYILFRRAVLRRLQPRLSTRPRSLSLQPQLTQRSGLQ
Sequence of Muscarinic acetylcholine receptor M2 (Homo sapiens) (P08172 whole entry, looked up): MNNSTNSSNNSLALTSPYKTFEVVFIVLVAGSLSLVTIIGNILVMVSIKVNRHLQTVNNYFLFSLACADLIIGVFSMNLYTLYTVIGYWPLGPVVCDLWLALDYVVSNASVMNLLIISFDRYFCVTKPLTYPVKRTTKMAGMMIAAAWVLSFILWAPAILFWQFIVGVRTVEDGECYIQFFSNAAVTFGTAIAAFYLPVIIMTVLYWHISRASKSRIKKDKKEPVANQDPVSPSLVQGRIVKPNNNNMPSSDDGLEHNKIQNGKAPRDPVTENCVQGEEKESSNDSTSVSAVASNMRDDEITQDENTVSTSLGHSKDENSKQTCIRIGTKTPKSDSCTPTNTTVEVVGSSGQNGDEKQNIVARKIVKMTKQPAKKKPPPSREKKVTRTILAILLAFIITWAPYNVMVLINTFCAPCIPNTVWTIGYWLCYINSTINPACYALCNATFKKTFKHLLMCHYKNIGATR
Sequence of human Muscarinic, M4 Receptor, CHRM4 (gene 1132) (P08173 whole entry, looked up): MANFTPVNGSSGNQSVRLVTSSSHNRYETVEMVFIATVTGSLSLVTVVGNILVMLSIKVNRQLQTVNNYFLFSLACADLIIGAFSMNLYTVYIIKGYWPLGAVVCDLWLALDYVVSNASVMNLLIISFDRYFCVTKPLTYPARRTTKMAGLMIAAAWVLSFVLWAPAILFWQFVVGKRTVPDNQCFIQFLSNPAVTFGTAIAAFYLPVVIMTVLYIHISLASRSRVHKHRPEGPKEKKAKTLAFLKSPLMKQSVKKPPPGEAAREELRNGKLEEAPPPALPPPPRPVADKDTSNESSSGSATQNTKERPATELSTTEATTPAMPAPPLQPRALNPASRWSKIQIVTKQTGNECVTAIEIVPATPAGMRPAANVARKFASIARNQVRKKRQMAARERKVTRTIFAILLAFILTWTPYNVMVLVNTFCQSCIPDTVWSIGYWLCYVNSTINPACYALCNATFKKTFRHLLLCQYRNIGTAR
Sequence of rat Adrenergic, Alpha 1, Non-selective Receptor (Adra1), Adra1a (gene 29412) (P43140 whole entry, looked up): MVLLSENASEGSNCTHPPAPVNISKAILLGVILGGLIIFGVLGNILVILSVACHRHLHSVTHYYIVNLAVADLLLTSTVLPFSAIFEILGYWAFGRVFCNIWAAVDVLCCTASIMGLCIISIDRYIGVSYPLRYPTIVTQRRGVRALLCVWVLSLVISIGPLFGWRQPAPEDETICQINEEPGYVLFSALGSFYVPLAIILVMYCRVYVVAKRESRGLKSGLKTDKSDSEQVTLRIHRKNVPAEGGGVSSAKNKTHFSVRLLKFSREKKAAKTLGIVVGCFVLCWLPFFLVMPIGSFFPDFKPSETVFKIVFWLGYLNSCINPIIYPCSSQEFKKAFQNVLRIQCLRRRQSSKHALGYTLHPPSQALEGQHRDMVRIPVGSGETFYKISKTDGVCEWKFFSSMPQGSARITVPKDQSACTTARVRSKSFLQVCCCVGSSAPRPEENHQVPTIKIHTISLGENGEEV
Sequence of mouse Cholecystokinin, CCK1 Receptor (CCKA), Cckar (gene 12425) (O08786 whole entry, looked up): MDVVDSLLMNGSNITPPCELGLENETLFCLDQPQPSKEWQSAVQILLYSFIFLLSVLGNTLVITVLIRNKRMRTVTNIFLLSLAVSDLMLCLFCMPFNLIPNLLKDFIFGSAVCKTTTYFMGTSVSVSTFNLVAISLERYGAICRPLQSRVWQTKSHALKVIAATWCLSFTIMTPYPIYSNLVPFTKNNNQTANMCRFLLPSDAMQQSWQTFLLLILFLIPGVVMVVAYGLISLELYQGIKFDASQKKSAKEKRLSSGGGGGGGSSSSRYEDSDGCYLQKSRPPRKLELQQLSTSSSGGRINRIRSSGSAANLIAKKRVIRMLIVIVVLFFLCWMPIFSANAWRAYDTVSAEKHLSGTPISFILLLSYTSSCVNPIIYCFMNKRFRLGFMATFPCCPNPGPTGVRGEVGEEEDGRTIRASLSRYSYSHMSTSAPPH
Sequence of human Vasopressin 1A Receptor (V1A), AVPR1A (gene 552) (P37288 whole entry, looked up): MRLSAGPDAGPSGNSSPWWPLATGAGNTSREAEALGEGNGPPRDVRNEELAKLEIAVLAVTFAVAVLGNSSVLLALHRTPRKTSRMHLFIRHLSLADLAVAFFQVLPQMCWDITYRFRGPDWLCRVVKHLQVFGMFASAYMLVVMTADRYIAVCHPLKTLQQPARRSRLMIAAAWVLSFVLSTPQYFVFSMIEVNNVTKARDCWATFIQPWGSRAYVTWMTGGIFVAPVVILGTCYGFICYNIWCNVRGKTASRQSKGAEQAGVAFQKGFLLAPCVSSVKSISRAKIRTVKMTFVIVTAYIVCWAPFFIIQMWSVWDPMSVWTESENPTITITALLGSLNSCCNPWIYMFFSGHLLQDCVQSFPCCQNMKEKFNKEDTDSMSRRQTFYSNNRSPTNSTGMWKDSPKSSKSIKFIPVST

As to `CN1CCN(c2ccccc2/C=C2\SCCN(c3ccc(Cl)c(Cl)c3)C2=O)CC1`, the AC50 in [1] is 0.626 µM (active); in assay [2], 0.748 µM (active); in [3], 6.07 µM (active); in assay [4] it was 11.9 µM (active).

Take `CC1=C(/C=C/C(C)=C/C=C/C(C)=C/C(=O)O)C(C)(C)CCC1`: the AC50 in [1] is 4.36 µM (active).

With `CCCCC(CC)COC(=O)CCCCC(=O)OCC(CC)CCCC` (stereo unspecified), the compound was classed as inactive in [5]. In assay [6], the AC50 was 13.8 µM (active).

For the compound `Nc1cccc2c(N)cccc12`, the result in assay [6] and in [3] was inactive.

As to `Cc1cc(CCN2CCN(c3nsc4ccccc34)CC2)cc2c1NC(=O)CC2(C)C`, the AC50 in assay [2] is 0.00247 µM (active); in assay [3], 15.2 µM (active).

As to `NC(=O)N1C(=O)C(C(=O)c2cc(Cl)cs2)c2cc(F)c(Cl)cc21` (stereo unspecified), the outcome in assay [7], in assay [8], in [9] and in assay [2] was inactive. In assay [6], the concentration at half-maximal activity (AC50) is 0.961 µM (active).

Turning to `CCCOC(=O)c1ccc(O)cc1`, the compound was called inactive in [2].

On to `CC[C@H](C)[C@@H](C(=O)O)n1sc2ccccc2c1=O`, for which the compound was classed as inactive in assay [7] and in assay [6].

For the compound `CCCCCCCCCCCCCC[N+](C)(C)C`, the AC50 in [10] was 1.07 µM (active).

Turning to `N#C[C@@H]1CC(F)(F)CN1C(=O)CNC1CC2CCC(C1)N2c1ncccn1` (stereo partly specified), in assay [11], the compound was classed as inactive.

For the compound `CC(C)(C)CC(C)(C)c1ccc(O)c(-n2nc3ccccc3n2)c1`, the half-maximal activity concentration (AC50) in [12] was 19.4 µM (active).

In the case of `Oc1cc2ccccc2c2ccccc12`, the AC50 in assay [2] was 0.848 µM (active). In addition, in [3], the compound was called inactive.

`CC(=O)NC1(c2cccc(F)c2)CCN(CC[C@@]2(c3ccc(Cl)c(Cl)c3)CN(c3ccccc3)C(=O)CO2)CC1`: the AC50 in assay [10] is 8.68 µM (active); in [13], 13.9 µM (active); in assay [14], 10.6 µM (active); in [2], 3.53 µM (active); in assay [15] it was 11.8 µM (active); in [4] it was 2.9 µM (active). The compound was called inactive in [7].

In the case of `CC[C@H](c1ccc(O)cc1)[C@@H](CC)c1ccc(O)cc1`, in assay [7], the AC50 was 8.04 µM (active).

As for `O=[N+]([O-])c1ccc(O)cc1`, the compound was classed as inactive in assay [2] and in [4].

With `CN1CCC[C@H]1c1cccnc1`, the compound was called inactive in assay [13] and in [14].

On to `CCCOc1sc(C(=O)N2CCC(c3cc(CN)ccc3F)CC2)c(C)c1Br`, for which the AC50 was 12.2 µM (active) in [10]; 11.1 µM (active) in [13]; 4.84 µM (active) in assay [14]; 13.5 µM (active) in assay [16]; 9.25 µM (active) in assay [7]; 24 µM (active) in assay [17]. The AC50 in assay [9] was 27.1 µM (active); in [1], 5.18 µM (active); in assay [18] it was 23.2 µM (active); in assay [2] it was 16.6 µM (active); in assay [15], 20.6 µM (active); in [3], 25.9 µM (active). Further, in [4], the AC50 is 11.1 µM (active). In addition, the result in [6] and in assay [11] was inactive.

The AC50 is the midpoint of the concentration-response curve, whichever way the signal moves.
